An excerpt weighted towards active compounds, which were near 19% of everything screened.
Giardia kill: kills Giardia lamblia; Giardia lamblia trophozoite viability; AID 540267; activity change, % at 7.66 µM, hits read low; hit rate 0.15% among 340,000; in the data active means activity change below about -80%; inconclusive means between about -30% and that limit;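 further: parasites exposed to compound for two days anaerobically before the ATP read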
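Each well holds 100 Giardia trophozoites and compound. After two days (48 hrs) at 37 deg C in anaerobic conditions, ATP is quantified by luminescence.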
TDP1 inh: TDP1 (human) enzyme inhibition. Q9NUW8. AID 485290. hit rate 0.28% among 350,000. Potency, µM (titrated, usually from 130 µM), for the others: top-dose activity change, negative = inhibition, usual class: inhibitors. recombinant TDP1, AlphaScreen DNA substrate cleavage; further: potency means the concentration at half of the fitted maximal effect; nearly all actives have a fitted effect of over 40% in size
Target sequence (Q9NUW8 whole entry, looked up): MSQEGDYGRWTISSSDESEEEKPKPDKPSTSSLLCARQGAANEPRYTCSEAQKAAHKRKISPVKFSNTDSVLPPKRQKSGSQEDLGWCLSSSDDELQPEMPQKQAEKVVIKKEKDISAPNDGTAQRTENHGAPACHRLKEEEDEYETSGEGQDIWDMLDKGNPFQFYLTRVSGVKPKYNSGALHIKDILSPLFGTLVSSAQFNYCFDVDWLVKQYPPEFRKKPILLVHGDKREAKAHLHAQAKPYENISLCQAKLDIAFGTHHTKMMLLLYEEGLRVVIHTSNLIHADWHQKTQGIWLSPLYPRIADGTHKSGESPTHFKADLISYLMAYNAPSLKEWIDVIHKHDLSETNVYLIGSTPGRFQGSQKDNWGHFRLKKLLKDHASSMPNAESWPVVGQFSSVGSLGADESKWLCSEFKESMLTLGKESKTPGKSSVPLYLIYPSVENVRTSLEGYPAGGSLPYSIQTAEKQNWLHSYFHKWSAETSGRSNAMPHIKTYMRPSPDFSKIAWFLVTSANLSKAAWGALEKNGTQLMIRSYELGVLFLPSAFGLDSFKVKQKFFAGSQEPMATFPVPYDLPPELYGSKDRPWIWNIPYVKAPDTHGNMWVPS
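Signal: AlphaScreen proximity between streptavidin donor and anti-FITC acceptor beads on intact substrate. Reaction: Tdp1 1 nM, substrate 15 nM final, 5 min RT after 15 min compound preincubation.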
DT40 TDP1 CPT: DT40-hTDP1 cell growth loss with CPT | chicken DT40 Tdp1-/-;hTDP1 cells + 20 nM CPT, ATP luminescence, 48 h | Potency, µM (titrated, usually from 46.2 µM), for the others: at the highest dose activity change, negative = growth inhibition, hits mostly inhibitors | hit rate 12% among 420,000 | AID 686979; further: potency means the concentration at half of the fitted maximal effect; nearly all actives have a fitted effect of over 55% in size
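Chicken DT40 Tdp1-/- cells stably complemented with human TDP1 were seeded at 400 cells/well in medium containing 20 nM camptothecin, exposed to pin-transferred compounds, and grown at 37 °C for at least 48 hr. Viability was read as ATP luminescence.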
TDP1 cell noCPT: qHTS for Inhibitors of human tyrosyl-DNA phosphodiesterase 1 (TDP1): qHTS in cells in absence of CPT | DT40 Tdp1-/- hTDP1 cells, no CPT, ATP luminescence, 48 h | Potency, µM (doses to about 46.2 µM), for inactives: at the highest dose activity change, negative = growth inhibition, usual class: inhibitors | hit rate 15% among 420,000 | AID 686978, 2013; further: potency means the concentration at half of the fitted maximal effect; nearly all actives have a fitted effect of over 55% in size
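DT40 Tdp1-/-;hTDP1 cells, no CPT (DMSO vehicle only), 400 cells/well; compounds pin-transferred; ≥48 hr, 37 °C; CellTiter-Glo 30 min RT dark, luminescence read.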
IL-1B inflam inh: inflammasome signaling inhibition, IL-1 beta readout; THP-1 LPS/ATP IL-1B secretion, AlphaLISA, 16 h; stronger effect = lower value; activity change, % at 57.5 µM; hit rate 4.7% among 360,000; AID 743279; in the data active means activity change below about -50%; inconclusive means mostly about -30% to -49%
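THP-1 cells pretreated 1 hr with compounds (up to 57.5 uM final), then stimulated with LPS (250 ng/mL final) plus ATP (1.25 mM final); secreted IL-1B measured by AlphaLISA after 16 hr, decreased signal indicating inhibition.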
ELG1 repair inh: ELG1-dependent DNA repair inhibition. HEK293T ELG1-luciferase reporter, luminescence, 16 h; DNA damage induced by 5-fluorouridine. Potency, µM (titrated, usually from 46.1 µM), for inactives: top-dose activity change, negative = inhibition, usual class: inhibitors. hit rate 2.3% among 330,000. AID 504467; further: potency means the concentration at half of the fitted maximal effect; nearly all actives have a fitted effect of over 55% in size
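Quantitative HTS, concentration-response format. 2,000 cells/well co-treated with 5-fluorouridine and compound, 16 hr in 5% CO2 at 37 °C; ONE-Glo luminescence read after 30 min.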
* = called active by the depositor; ? = inconclusive; nt = no result shown; [ ] = another dose, or the depositor's remark. Unless noted, the call rests on the fitted dose curve; in most records, active means well fitted curve in the direction sought with a large enough effect; inconclusive means small, poorly fitted or top-dose-only effect, or another doubt; inactive means no such curve, though single readings can be large; an effect the other way counts as inactive or inconclusive. On the % scale 0 is the no-effect control and ±100 the full control effect.

SMILES | Giardia kill | TDP1 inh | DT40 TDP1 CPT | TDP1 cell noCPT | IL-1B inflam inh | ELG1 repair inh
COc1ccc(CCNC(=O)CSc2nnnn2-c2cccc(C(C)=O)c2)cc1OC | nt | -2% | -4% | -28% | nt | nt
COc1cccc(C2=CC(=O)C[C@H](c3ccc(Cl)cc3)C2)c1OC | 2 | 2% | 23µM* | ? | ? | 21µM*
O=C(CC1Sc2ncnn2C1=O)Nc1ccccc1 (centres undefined) | -10 | nt | 7.3µM* | 15µM* | -6 | -23%
O=C(Nc1ccc(Nc2ccccc2)cc1)c1ccccc1 | 20 | nt | ? | 21µM* | -27 | nt
O=C(O)C1OC(Oc2c(-c3ccc(O)c(O)c3)oc3cc(O)cc(O)c3c2=O)C(O)C(O)C1O (centres undefined) | -1 | -14% | ? | 13µM* | 24 | 11%
Cc1ccccc1Cn1c(-c2cncs2)nc2ccccc21 | -4 | 2% | ? | ? | -52* | ?
COc1ccc(C2C=C(c3ccc(Cl)cc3)Nc3nc(-c4ccc(Cl)cc4)nn32)cc1 (centres undefined) | nt | nt | 8.2µM* | 4.6µM* | nt | nt
CCN(CC(=O)Nc1ccc(NC(C)=O)cc1)C(=O)CCCc1c[nH]c2ccccc12 | -7 | 3% | 1% | 14% | ? | 11%
Clc1nc(NCc2cccs2)c2[nH]cnc2n1 | -3 | 1% | 13µM* | 11µM* | nt | nt
COc1ccc(OC)c(NC(=O)COC(=O)CCC2CCCC2)c1 | -23 | -2%[56.1 µM] | 24% | -18% | -8 | 16%
CN(C)c1ccc(N2C(=O)CC(Sc3ccccc3C(=O)O)C2=O)cc1 (centres undefined) | -23 | -3% | 13µM* | ? | 0 | 13%
COC(=O)CN1C(=O)[C@@H]2[C@H](C1=O)[C@@H]1CC(C(=O)OC)=C[C@@H](C(=O)OC)C3C1=C(C(=O)[C@]3(C)NC(=O)c1ccccc1)[C@@H]2C (some centres undefined) | 12 | 3% | nt | nt | nt | nt
Cc1nn(CC(=O)NC2CC2)c(=O)c2cc3ccccc3n12 | nt | -3% | -3% | -8% | nt | nt
CC(=O)NC(Cc1ccccc1F)C(=O)NC1CCN(C(=O)Nc2ccc(C)cc2)CC1 (centres undefined) | -21 | nt | -16% | 11% | 8 | -1%
Nc1nc(Cl)c(C=O)c(N2CCCCC2)n1 | -19 | 3% | 0% | -2% | -95* | 23%
O=C(c1ccc(S(=O)(=O)c2ccc(F)cc2)c([N+](=O)[O-])c1)N1CCCCCC1 | 8 | 0% | 3.3µM* | 2.3µM* | -103* | ?
Cc1ccc(-c2nc(-c3ccccn3)no2)cc1Cl | ? | 4% | ? | 12µM* | 17 | ?
COc1ccc(/C(C)=N\Nc2nc(-c3ccc(Cl)cc3)cc(C(F)(F)F)n2)cc1OC | -6 | 5% | ? | ? | 15 | 8.2µM*
COCCNC(=O)Cn1nc(N2CCN(c3ccccc3OC)CC2)ccc1=O | nt | 5% | -7% | -3% | nt | nt
Cc1ccc(N(CC(=O)NCc2ccc(OC(C)C)cc2)S(=O)(=O)N(C)C)cc1 | nt | -1% | -9% | ? | nt | nt
COc1ccc([N+](=O)[O-])cc1NC(=O)COC(=O)c1ccc(O)cc1 | -3 | 0% | 7% | 1% | 31 | -7%
CCn1nc(C(=O)NNC(=O)c2ccccc2)c2ccccc2c1=O | 1 | 0%[56.1 µM] | -6% | -2% | 0 | ?
Cc1c(Br)cccc1NC(=O)C1(C)CCN1C(C)C (centres undefined) | nt | nt | ? | ? | -12 | nt
O=C(Nc1ccc(F)c(Cl)c1)c1ccc2c(Cl)c3c(nc2c1)CCCC3 | nt | 6% | -10% | -15% | nt | nt
CN1CCN(c2nc3c(c(=O)n(C)c(=O)n3C)n2Cc2ccccc2)CC1 | 3 | nt | -10% | 12% | -6 | 12%
CC1(COS(N)(=O)=O)CCCCC1 | 22 | nt | 0.46µM* | -19% | 74 | 17%
